Measured values: PubChem BioAssay (NCATS)
Calls of active or inactive are those of the source. The call rests on the fitted dose curve; in most records, active means well fitted inhibition curve with a large enough effect; inconclusive means small, poorly fitted or top-dose-only effect; inactive means no such curve, though single readings can be large or run the other way.

Molecular target: Pyruvate kinase (Leishmania mexicana) (UniProt Q27686)
Assay: qHTS Validation Assay for Inhibitors of Leishmania Mexicana Pyruvate Kinase (AID 945);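 further: 0% = DMSO only neutral control wells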
Details: purified L. mexicana pyruvate kinase, enzyme activity, E451W mutant enzyme; series mostly up to 57.5 µM; activity change, negative = inhibition: at the top concentration
Text: NIH Molecular Libraries Screening Centers Network [MLSCN]
NIH Chemical Genomics Center [NCGC]
PI names: Malcom Walkinshaw, Hugh Morgan and Linda Gilmore
University of Edinburgh, Edinburgh, UK
Species of Leishmania are responsible for a wide spectrum of diseases throughout the tropics and subtropics, ranging from self-healing ulcers to highly disfiguring lesions and serious, often lethal visceral diseases, such as kala-azar. In Leishmania spp. it has been shown that both sugar uptake and gluconeogenesis are necessary to synthesize sufficient hexose-phosphate required for the production of glycoconjugates and the intracellular polysaccharide mannan which are essential for both replication and virulence of the parasites. Therefore, most of the enzymes participating in glycolysis and gluconeogenesis are expected to be essential (Naderer et al., 2006). The assay described here targets pyruvate kinase from Leishmania mexicania (LmPYK) that was obtained as a highly purified preparation from the University of Edinburgh (E451W mutant was provided). A 1536 well assay protocol was set up and validated by screening the LOPAC library in triplicate as an eight point concentration-titration series using the qHTS platform developed at the NCGC.
NCGC Assay Protocol Summary:
Three uL of substrate mix (final concentrations, 50 mM imidazole pH 7.2, 50 mM KCl, 7 mM MgCl2, 0.5 mM PEP, 0.1 mM ADP, 0.01% Tween 20, 0.05% BSA) was dispensed into white solid medium binding Greiner 1536 well plates. 23 nL of compound were delivered by a pin tool and 1 uL of enzyme mix (final concentration, 0.2 nM LmPYK, 50 mM imidazole pH 7.2, 0.05% BSA) was added. Plates were covered with stainless steel gasket-lined lids and incubated at room temperature for 1 hour. Two uL of detection and kinase stop mix (PKLight, Lonza) was added, and luminescence read by a ViewLux (Perkin Elmer) at 2 second exposure/plate using 2x binning. Controls on each plate were as follows: column 1, sixteen-point titration (1:2 dilutions) in duplicate the LmPK activator LOPAC-C8145 beginning at 57 uM final concentration; column 2, sixteen-point titration (1:2 dilutions) in duplicate activator LOPAC-S4063 beginning at 57 uM final concentration; column 3, column 4 DMSO only. Data were normalized to the neutral control (column 3).

Sequence of Pyruvate kinase (Leishmania mexicana) (Q27686 2-499 E452W): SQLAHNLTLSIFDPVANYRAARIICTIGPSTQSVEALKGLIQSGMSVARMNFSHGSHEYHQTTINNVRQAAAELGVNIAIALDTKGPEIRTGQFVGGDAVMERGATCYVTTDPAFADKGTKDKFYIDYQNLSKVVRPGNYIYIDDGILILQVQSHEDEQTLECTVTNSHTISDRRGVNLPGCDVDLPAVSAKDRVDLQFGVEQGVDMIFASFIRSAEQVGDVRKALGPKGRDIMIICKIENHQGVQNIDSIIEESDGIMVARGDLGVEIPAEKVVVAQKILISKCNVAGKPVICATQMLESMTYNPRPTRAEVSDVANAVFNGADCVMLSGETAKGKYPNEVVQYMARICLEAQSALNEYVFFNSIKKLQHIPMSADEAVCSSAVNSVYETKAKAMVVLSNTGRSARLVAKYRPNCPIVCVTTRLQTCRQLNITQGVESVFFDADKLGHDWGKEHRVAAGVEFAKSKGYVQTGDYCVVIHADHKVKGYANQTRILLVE

Activity change, negative = inhibition, inactive:
CN(C)CC[C@@H](c1ccccc1)c1ccccn1 -15.4%, COc1ccc([C@H]2Sc3ccccc3N(CCN(C)C)C(=O)[C@H]2OC(C)=O)cc1 -8.28%, C[C@@H](C[N+](C)(C)C)OC(N)=O 8.2%, CCN(CC)CCC[C@H](C)Nc1ccnc2cc(Cl)ccc12 -9.64%, CCCN[C@@H](C)C(=O)Nc1ccccc1C -8.37%, CN1CCc2cccc3c2[C@@H]1Cc1ccc(O)c(O)c1-3 -8.25%, CC(C)(Oc1ccc([C@@H]2CC2(Cl)Cl)cc1)C(=O)O 3.55%, C[C@H](NCCc1ccc(O)cc1)[C@@H](O)c1ccc(O)cc1 1.72%, Cn1cc(C(F)(F)F)nc1-c1ccc(OC[C@@H](O)CNCCOc2ccc(O)c(C(N)=O)c2)cc1 6.23%, Cc1cccc(C)c1OC[C@H](C)N 12.4%, OCCN1CCN(CC/C=C2\c3ccccc3Sc3ccc(C(F)(F)F)cc32)CC1 -6.76%, C[C@@H](COc1ccccc1)N(CCCl)Cc1ccccc1 -10.8%, NC(=NCc1ccc(Cl)c(Cl)c1)NC(=O)c1nc(Cl)c(N)nc1N 6.59%, Cc1ccccc1[C@@H](OCCN(C)C)c1ccccc1 4.97%, C[C@@H](C(=O)O)c1cccc(C(=O)c2ccccc2)c1 -7.24%, CC(C)(C)NC[C@H](O)c1cc(O)cc(O)c1 3.5%, CC(C)NC[C@H](O)c1cc(O)cc(O)c1 5.76%, O[C@@](CCN1CCCCC1)(c1ccccc1)C1CCCCC1 7.32%, CC(=O)OCC1=C(C(=O)O)N2C(=O)[C@@H](NC(=O)CSc3ccncc3)[C@@H]2SC1 160%, CCN1CCC[C@@H]1CNC(=O)c1cc(S(N)(=O)=O)ccc1OC -6.24%, CCN(CC)CC#CCOC(=O)[C@@](O)(c1ccccc1)C1CCCCC1 5.48%, N[C@H](C(=O)N[C@@H]1C(=O)N2C(C(=O)O)=C(Cl)CS[C@@H]12)c1ccccc1 18.5%, CC(C)COC[C@H](CN(Cc1ccccc1)c1ccccc1)N1CCCC1 -4.69%, CC[C@]1(C)CC(=O)NC1=O 1.88%, COc1cc(=O)n(C)c2c(OC[C@@H](O)C(C)(C)O)cccc12 -6.97%, O=C(c1ccccc1)c1ccc2n1CC[C@H]2C(=O)O -4.86%, CC1=C(C(=O)O)N2C(=O)[C@@H](NC(=O)[C@@H](N)c3ccccc3)[C@@H]2SC1 12.3%, CC(=O)O[C@]1(C(C)=O)CC[C@@H]2[C@@H]3C=C(Cl)C4=CC(=O)[C@H]5C[C@@H]5[C@]4(C)[C@H]3CC[C@]21C -7.76%, CCn1cc(C(=O)O)c(=O)c2cc(F)c(N3CCN[C@@H](C)C3)c(F)c21 5.71%, CC(=O)OCC1=C(C(=O)O)N2C(=O)[C@@H](NC(=O)Cc3cccs3)[C@@H]2SC1 80.9%, CCCN(CCC)C(=O)[C@@H](CCC(=O)O)NC(=O)c1ccccc1 3.64%, CO[C@]1(NC(=O)CSCC#N)C(=O)N2C(C(=O)O)=C(CSc3nnnn3C)CS[C@H]21 13.3%, C[C@@H](CN(C)C)CN1c2ccccc2CCc2ccccc21 -3.53%, C[C@@](N)(Cc1ccc(O)c(O)c1)C(=O)O 11.8%, C=CCc1ccccc1OC[C@H](O)CNC(C)C 3.98%, C[C@@H]1c2cccc(O)c2C(O)=C2C(=O)[C@@]3(O)C(O)=C(C(N)=O)C(=O)[C@@H](N(C)C)[C@@H]3[C@@H](O)[C@@H]21 -7.23%, CCN(CC)CCC[C@H](C)Nc1c2ccc(Cl)cc2nc2ccc(OC)cc12 -14.7%

outcome, inactive:
C[C@@](N)(Cc1ccc(O)cc1)C(=O)O, CN(C)CC[C@H](c1ccc(Br)cc1)c1ccccn1, c1ccc([C@@H]2CN3CCSC3=N2)cc1
